What all share (conditions): mRNA level, 48 h; actives raise or lower the signal
Read-out in assay [1]: Fatty acid synthase (Homo sapiens) (UniProt P49327)
As to the kind of experiment: LTEA_HepaRG_FASN: Life Technologies and Expression Analysis (LTEA) Assay for Fatty Acid Synthase (FASN) using HepaRG (AID 2283448). The essentials: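 Differentiated human HepaRG cells were exposed for 48 h in serum-free induction medium to eight half-log concentrations up to 100 uM in 0.5% DMSO, in duplicate. FASN mRNA was quantified by TaqMan qRT-PCR, normalized to ACTB/GAPDH/POLR2A, and fitted bidirectionally against DMSO.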

Read-out in assay [2]: Cyclin D2 (CCND2), CCND2 (gene 894)
Nature of the assay: LTEA_HepaRG_CCND2: Life Technologies and Expression Analysis (LTEA) Assay for Cyclin D2 (CCND2) using HepaRG (AID 2283449).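 Note: CCND2 transcript measured by TaqMan qRT-PCR and normalised to three housekeeping genes.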 The essentials:
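Chemicals in 0.5% DMSO, eight half-log concentrations from 100 uM top, were applied in duplicate for 48 h to human HepaRG cells in serum-free induction medium. CCND2 mRNA by TaqMan qRT-PCR, normalised to ACTB/GAPDH/POLR2A; bidirectional fit versus DMSO.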

Read-out in assay [3]: Cyclin Dependent Kinase Inhibitor 1A (CDKN1A), CDKN1A (gene 1026)
Nature of the assay: LTEA_HepaRG_CDKN1A: Life Technologies and Expression Analysis (LTEA) Assay for Cyclin Dependent Kinase Inhibitor 1A (CDKN1A) using HepaRG (AID 2283450). The essentials:
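Gain or loss of CDKN1A transcript is scored by bidirectional fitting against 0.5% DMSO vehicle. Human HepaRG cultures receive chemicals for 48 h across an 8-point series peaking at 100 uM; expression comes from qRT-PCR.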

Read-out in assay [4]: Cyclin D1 (CCND1), CCND1 (gene 595)
As to the kind of experiment: LTEA_HepaRG_CCND1: Life Technologies and Expression Analysis (LTEA) Assay for Cyclin D1 (CCND1) using HepaRG (AID 2283451).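 For AC50: TaqMan qRT-PCR transcript level normalised to ACTB GAPDH and POLR2A housekeeping genes.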 The essentials:
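Expression change is measured by qRT-PCR in HepaRG cells after 48 h treatment across eight concentrations topping at 100 uM, with duplicate wells and DMSO (0.5%) serving as baseline for bidirectional fitting.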

Read-out in assay [5]: catalase (CAT), CAT (gene 847)
As to the kind of experiment: LTEA_HepaRG_CAT: Life Technologies and Expression Analysis (LTEA) Assay for catalase (CAT) using HepaRG (AID 2283452). The essentials:
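HepaRG cells in serum-free induction medium, 0.5% DMSO vehicle, exposed 48 h in duplicate over 8 half-log concentrations from 100 uM. CAT mRNA measured by qRT-PCR, normalized to ACTB, GAPDH, POLR2A; bidirectional fit versus DMSO.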

Read-out in assay [6]: flavin-containing dimethylaniline monooxygenases 3 (FMO3), FMO3 (gene 2328)
Nature of the assay: LTEA_HepaRG_FMO3: Life Technologies and Expression Analysis (LTEA) Assay for flavin-containing dimethylaniline monooxygenases 3 (FMO3) using HepaRG (AID 2283453). The essentials:
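HepaRG, 48 h exposure, 8-pt half-log series from 100 uM, 0.5% DMSO vehicle, duplicates; FMO3 transcript by Fluidigm TaqMan qRT-PCR, housekeeping-normalized; gain/loss fit vs DMSO.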

Read-out in assay [7]: Cytochrome P450 (CYP1A1), CYP1A1 (gene 1543)
Nature of the assay: LTEA_HepaRG_CYP1A1: Life Technologies and Expression Analysis (LTEA) Assay for Cytochrome P450 (CYP1A1) using HepaRG (AID 2283454). The essentials:
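Using HepaRG cultures with 0.5% DMSO as vehicle, eight-concentration exposures (max 100 uM) lasted 48 h. Transcript levels were measured by TaqMan qRT-PCR and normalized to ACTB, GAPDH and POLR2A.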

Read-out in assay [8]: CFLAR gene, CFLAR (gene 8837)
Nature of the assay: LTEA_HepaRG_CFLAR: Life Technologies and Expression Analysis (LTEA) Assay for CFLAR gene using HepaRG (AID 2283455). The essentials: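 Differentiated HepaRG cells in serum-free induction medium were exposed 48 h in duplicate to eight half-log concentrations up to 100 uM in 0.5% DMSO; mRNA measured by TaqMan qRT-PCR, normalized to ACTB, GAPDH, POLR2A; bidirectional fitting versus DMSO.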

Read-out in assay [9]: growth arrest and DNA damage 45 (GADD45A), GADD45A (gene 1647)
Nature of the assay: LTEA_HepaRG_GADD45A: Life Technologies and Expression Analysis (LTEA) Assay for growth arrest and DNA damage 45 (GADD45A) using HepaRG (AID 2283458). The essentials:
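Differentiated HepaRG cells were exposed in duplicate for 48 h in serum-free induction medium to 8-point half-log concentrations up to 100 uM in 0.5% DMSO. GADD45A mRNA was measured by TaqMan qRT-PCR, normalized to ACTB, GAPDH and POLR2A, with bidirectional fitting versus DMSO.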

Read-out in assay [10]: Forkhead box O3 (FOXO3), FOXO3 (gene 2309)
As to the kind of experiment: LTEA_HepaRG_FOXO3: Life Technologies and Expression Analysis (LTEA) Assay for Forkhead box O3 (FOXO3) using HepaRG (AID 2283459). The essentials:
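Differentiated human HepaRG cells, 48 h post-plating, exposed in duplicate for 48 h in serum-free induction medium; 8-point half-log series from 100 uM in 0.5% DMSO. FOXO3 mRNA by TaqMan qRT-PCR, normalized to ACTB/GAPDH/POLR2A; bidirectional fit versus DMSO.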

Read-out in assay [11]: ABC Transporter (ABCB1), ABCB1 (gene 5243)
Nature of the assay: LTEA_HepaRG_ABCB1: Life Technologies and Expression Analysis (LTEA) Assay for ABC Transporter (ABCB1) using HepaRG (AID 2283460). The essentials:
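HepaRG cells exposed in duplicate for 48 h in serum-free induction medium to eight half-log concentrations up to 100 uM in 0.5% DMSO. ABCB1 mRNA quantified by qRT-PCR, normalised to ACTB, GAPDH and POLR2A; fitted bidirectionally versus DMSO.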

Read-out in assay [12]: growth arrest and DNA damage 45 (GADD45B), GADD45B (gene 4616)
As to the kind of experiment: LTEA_HepaRG_GADD45B: Life Technologies and Expression Analysis (LTEA) Assay for growth arrest and DNA damage 45 (GADD45B) using HepaRG (AID 2283461). The essentials:
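Human HepaRG monolayers receive chemicals for 48 h at eight half-log concentrations, highest 100 uM, in 0.5% DMSO. Expression is measured by TaqMan qRT-PCR and normalized to ACTB, GAPDH and POLR2A.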

Read-out in assay [13]: ABC Transporter (ABCC3), ABCC3 (gene 8714)
As to the kind of experiment: LTEA_HepaRG_ABCC3: Life Technologies and Expression Analysis (LTEA) Assay for ABC Transporter (ABCC3) using HepaRG (AID 2283462). The essentials: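 Transcriptional change of ABCC3 in HepaRG after 48 h treatment, determined by qRT-PCR normalized to endogenous controls. Concentrations spanned eight half-log steps to 100 uM in 0.5% DMSO.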

Read-out in assay [14]: ABC Transporter (ABCB11), ABCB11 (gene 8647)
As to the kind of experiment: LTEA_HepaRG_ABCB11: Life Technologies and Expression Analysis (LTEA) Assay for ABC Transporter (ABCB11) using HepaRG (AID 2283463). The essentials:
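Differentiated human HepaRG cells in serum-free induction medium, dosed in duplicate for 48 h. Eight-point half-log series from 100 uM in 0.5% DMSO; ABCB11 mRNA by qRT-PCR, normalized to ACTB, GAPDH, POLR2A, fitted bidirectionally versus DMSO.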

Read-out in assay [15]: Broad substrate specificity ATP-binding cassette transporter ABCG2 (Homo sapiens) (UniProt Q9UNQ0)
Nature of the assay: LTEA_HepaRG_ABCG2: Life Technologies and Expression Analysis (LTEA) Assay for ABC Transporter (ABCG2) using HepaRG (AID 2283465). The essentials:
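Differentiated HepaRG cells were exposed for 48 h in serum-free induction medium to 8 half-log concentrations, top 100 uM, in 0.5% DMSO. ABCG2 mRNA was measured by qRT-PCR, normalized to ACTB, GAPDH and POLR2A, with bidirectional fitting versus DMSO.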

Read-out in assay [16]: ATP-citrate lyase (ACLY), ACLY (gene 47)
As to the kind of experiment: LTEA_HepaRG_ACLY: Life Technologies and Expression Analysis (LTEA) Assay for ATP-citrate lyase (ACLY) using HepaRG (AID 2283466). The essentials:
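Differentiated HepaRG cells exposed 48 h in serum-free induction medium to eight half-log concentrations up to 100 uM in 0.5% DMSO, duplicates. Transcript measured by Fluidigm TaqMan qRT-PCR, normalized to ACTB, GAPDH, POLR2A; bidirectional fit versus DMSO.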

Read-out in assay [17]: Peroxisomal acyl-coenzyme A oxidase 1 (ACOX1) gene, ACOX1 (gene 51)
Nature of the assay: LTEA_HepaRG_ACOX1: Life Technologies and Expression Analysis (LTEA) Assay for Peroxisomal acyl-coenzyme A oxidase 1 (ACOX1) gene using HepaRG (AID 2283467). The essentials:
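HepaRG cells, plated 48 h then switched to serum-free induction medium, were exposed in duplicate for 48 h to 8-point half-log concentrations up to 100 uM in 0.5% DMSO. ACOX1 mRNA was measured by qRT-PCR, normalized to ACTB/GAPDH/POLR2A, and fitted bidirectionally versus DMSO.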

Read-out in assay [18]: Forkhead box O1 (FOXO1), FOXO1 (gene 2308)
Nature of the assay: LTEA_HepaRG_FOXO1: Life Technologies and Expression Analysis (LTEA) Assay for Forkhead box O1 (FOXO1) using HepaRG (AID 2283456). The essentials: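 Differentiated HepaRG cells, in serum-free induction medium with 0.5% DMSO, exposed 48 h in duplicate to 8-point half-log series from 100 uM. FOXO1 mRNA measured by TaqMan qRT-PCR, normalized to ACTB, GAPDH, POLR2A; bidirectional fit versus DMSO.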

Read-out in assay [19]: ABC Transporter (ABCC2), ABCC2 (gene 1244)
Nature of the assay: LTEA_HepaRG_ABCC2: Life Technologies and Expression Analysis (LTEA) Assay for ABC Transporter (ABCC2) using HepaRG (AID 2283464). The essentials:
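After plating and 48 h culture, HepaRG medium is replaced with serum-free induction medium and chemicals are added (8 concentrations, max 100 uM, 0.5% DMSO) for 48 h. Total RNA then undergoes qRT-PCR for ABCC2 with housekeeping normalization.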

Molecules are shown by their SMILES. The source made the active and inactive calls. Rule for the calls: active = hit-call score of the fitted dose curve at least 0.9, where 1 is the maximum; inactive = score below 0.9.

For orientation: AC50 means the concentration giving half of the maximal activity seen.

Broad substrate specificity ATP-binding cassette transporter ABCG2 (Homo sapiens), sequence (Q9UNQ0 whole entry, looked up): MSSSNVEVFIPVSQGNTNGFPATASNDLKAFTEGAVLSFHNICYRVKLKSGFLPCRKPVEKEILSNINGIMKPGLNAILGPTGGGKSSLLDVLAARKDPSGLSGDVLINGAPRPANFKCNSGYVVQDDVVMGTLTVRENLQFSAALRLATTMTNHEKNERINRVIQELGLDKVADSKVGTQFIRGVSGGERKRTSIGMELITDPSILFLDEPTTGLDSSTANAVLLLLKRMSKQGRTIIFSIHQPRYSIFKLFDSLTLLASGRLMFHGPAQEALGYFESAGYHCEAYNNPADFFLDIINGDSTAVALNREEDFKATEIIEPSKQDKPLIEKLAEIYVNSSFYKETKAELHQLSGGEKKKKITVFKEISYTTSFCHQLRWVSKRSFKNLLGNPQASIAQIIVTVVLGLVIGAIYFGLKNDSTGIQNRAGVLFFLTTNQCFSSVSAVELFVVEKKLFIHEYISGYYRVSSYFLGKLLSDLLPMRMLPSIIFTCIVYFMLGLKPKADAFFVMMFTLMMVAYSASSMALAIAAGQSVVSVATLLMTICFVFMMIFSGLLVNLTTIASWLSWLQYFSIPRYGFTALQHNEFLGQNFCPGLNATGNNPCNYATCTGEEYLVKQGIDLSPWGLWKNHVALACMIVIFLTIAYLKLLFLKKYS
Fatty acid synthase (Homo sapiens), sequence (P49327 whole entry, looked up): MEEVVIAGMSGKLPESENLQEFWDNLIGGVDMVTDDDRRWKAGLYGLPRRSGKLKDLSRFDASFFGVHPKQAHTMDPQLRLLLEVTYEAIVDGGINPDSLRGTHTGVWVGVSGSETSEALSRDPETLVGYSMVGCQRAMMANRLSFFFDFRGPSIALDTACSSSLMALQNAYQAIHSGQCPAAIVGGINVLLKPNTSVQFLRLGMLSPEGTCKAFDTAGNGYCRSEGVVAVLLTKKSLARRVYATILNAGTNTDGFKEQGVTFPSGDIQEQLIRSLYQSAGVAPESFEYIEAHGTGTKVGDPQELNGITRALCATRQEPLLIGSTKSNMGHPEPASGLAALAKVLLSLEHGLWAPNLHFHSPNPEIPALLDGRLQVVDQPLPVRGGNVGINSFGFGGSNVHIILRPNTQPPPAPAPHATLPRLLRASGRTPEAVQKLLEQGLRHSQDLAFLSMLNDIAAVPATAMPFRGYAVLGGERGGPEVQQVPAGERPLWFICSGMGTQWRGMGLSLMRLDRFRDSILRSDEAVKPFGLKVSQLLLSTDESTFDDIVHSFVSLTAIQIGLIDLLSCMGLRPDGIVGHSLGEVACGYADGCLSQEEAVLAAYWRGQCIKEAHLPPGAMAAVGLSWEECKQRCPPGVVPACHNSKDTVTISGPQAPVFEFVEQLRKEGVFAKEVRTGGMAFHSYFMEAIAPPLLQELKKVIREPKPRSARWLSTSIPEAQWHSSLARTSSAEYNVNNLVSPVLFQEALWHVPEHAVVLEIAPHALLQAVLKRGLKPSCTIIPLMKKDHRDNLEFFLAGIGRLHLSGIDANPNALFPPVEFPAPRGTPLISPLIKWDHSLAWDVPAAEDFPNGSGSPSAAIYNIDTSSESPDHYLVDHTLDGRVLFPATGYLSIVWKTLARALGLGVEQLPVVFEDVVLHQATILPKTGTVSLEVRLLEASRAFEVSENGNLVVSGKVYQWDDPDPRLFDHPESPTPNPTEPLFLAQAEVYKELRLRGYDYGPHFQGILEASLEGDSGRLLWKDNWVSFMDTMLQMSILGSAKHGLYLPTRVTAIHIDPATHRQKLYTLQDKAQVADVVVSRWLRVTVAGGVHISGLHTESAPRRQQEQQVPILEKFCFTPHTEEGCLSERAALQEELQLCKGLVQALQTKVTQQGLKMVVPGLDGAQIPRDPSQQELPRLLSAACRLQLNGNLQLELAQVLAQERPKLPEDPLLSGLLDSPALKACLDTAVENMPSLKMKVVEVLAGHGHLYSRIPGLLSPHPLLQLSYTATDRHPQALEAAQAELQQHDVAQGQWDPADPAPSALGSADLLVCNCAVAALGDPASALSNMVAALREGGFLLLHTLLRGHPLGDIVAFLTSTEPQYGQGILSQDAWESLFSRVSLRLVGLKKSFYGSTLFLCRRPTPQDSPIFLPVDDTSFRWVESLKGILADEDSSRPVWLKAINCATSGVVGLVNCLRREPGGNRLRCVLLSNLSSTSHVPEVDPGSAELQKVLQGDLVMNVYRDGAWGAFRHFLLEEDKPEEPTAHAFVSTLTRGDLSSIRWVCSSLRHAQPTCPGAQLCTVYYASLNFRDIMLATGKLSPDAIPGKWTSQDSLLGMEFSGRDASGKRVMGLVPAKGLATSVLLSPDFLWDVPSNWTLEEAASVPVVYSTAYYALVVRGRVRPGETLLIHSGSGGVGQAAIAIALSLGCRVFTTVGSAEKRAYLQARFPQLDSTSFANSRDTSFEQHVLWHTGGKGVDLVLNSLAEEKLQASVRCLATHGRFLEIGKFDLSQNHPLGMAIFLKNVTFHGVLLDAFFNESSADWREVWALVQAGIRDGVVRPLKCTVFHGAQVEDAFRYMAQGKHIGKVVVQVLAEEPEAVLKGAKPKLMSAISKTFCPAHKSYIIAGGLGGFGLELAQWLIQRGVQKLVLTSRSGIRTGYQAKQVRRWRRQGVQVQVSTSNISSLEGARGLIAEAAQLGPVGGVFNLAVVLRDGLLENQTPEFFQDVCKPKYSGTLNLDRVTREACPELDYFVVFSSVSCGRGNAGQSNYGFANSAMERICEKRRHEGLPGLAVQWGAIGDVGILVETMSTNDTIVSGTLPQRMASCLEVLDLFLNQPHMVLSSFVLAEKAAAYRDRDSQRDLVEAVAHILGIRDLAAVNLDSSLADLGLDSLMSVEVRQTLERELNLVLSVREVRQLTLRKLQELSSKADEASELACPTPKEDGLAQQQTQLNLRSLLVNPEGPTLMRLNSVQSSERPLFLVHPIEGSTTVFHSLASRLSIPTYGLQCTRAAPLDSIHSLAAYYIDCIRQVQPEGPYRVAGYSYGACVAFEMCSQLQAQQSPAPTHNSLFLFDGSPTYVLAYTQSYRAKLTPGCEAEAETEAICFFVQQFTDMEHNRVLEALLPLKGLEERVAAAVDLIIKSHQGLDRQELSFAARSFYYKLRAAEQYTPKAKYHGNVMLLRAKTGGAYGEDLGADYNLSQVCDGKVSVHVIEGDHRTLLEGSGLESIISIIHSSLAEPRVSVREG

As to `CC#Cc1cc(C)nc(Nc2ccccc2)n1`, the AC50 was 1.83 µM (active) in assay [1]; 80.1 µM (active) in assay [3]; 13.3 µM (active) in [4]; 21.8 µM (active) in assay [6]; 13.8 µM (active) in assay [7]; 7.38 µM (active) in assay [10]. Further, the results for the AC50 in assay [12], in assay [14] and in assay [15] were 19.2 µM (active), 9.09 µM (active) and 29.9 µM (active), respectively. In addition, the result in assay [2], in assay [5], in [8], in assay [9], in assay [11] and in assay [13] was inactive. Moreover, the outcome in [16] and in assay [17] was inactive.
With `Cc1ccc(O)c(C)c1`, the result in assay [1], in assay [2], in assay [3], in assay [4], in assay [5] and in assay [6] was inactive. Besides, the compound was called inactive in [7], in assay [8], in assay [18], in [9], in [10] and in assay [11]. The compound was called inactive in assay [12], in [13], in [14], in [19], in assay [15] and in [16]. Besides, the compound was called inactive in [17].
Regarding `ClC1=C(Cl)[C@]2(Cl)[C@@H]3[C@@H]4C[C@@H]([C@H]5O[C@@H]45)[C@@H]3[C@@]1(Cl)C2(Cl)Cl`, the result in [1], in assay [2], in assay [3], in assay [4], in [5] and in assay [6] was inactive. For the same compound, the outcome in assay [8], in assay [9], in [12], in assay [13] and in assay [14] was inactive. Further, the AC50 in [7] was 28.3 µM (active); in [10], 0.0321 µM (active); in assay [11], 0.0325 µM (active); in [15], 20.8 µM (active); in assay [16], 0.033 µM (active); in assay [17], 0.0311 µM (active).
For the compound `O=NN(c1ccccc1)c1ccccc1`, the compound was classed as inactive in assay [1], in assay [2], in [3], in assay [4], in assay [5] and in assay [6]. For the same compound, the compound was classed as inactive in assay [8], in assay [10], in assay [11], in assay [12], in assay [13] and in assay [14]. Also, the call in [19], in assay [15], in [16] and in [17] was inactive. Besides, the values for the AC50 in assay [7] and in assay [9] were 25.9 µM (active) and 78.8 µM (active), respectively.

For the origin of these results see PubChem BioAssay (EPA / NIEHS).
